Experimental data taken from PubChem BioAssay (NCATS).
Values joined by “and” are separate entries in the source; they are usually repeats but may differ in a detail not shown here. Equal entries are not always repeated. Records with an inconclusive call do not appear. Active and inactive are the calls of the source. The call rests on the fitted dose curve; in most records, active means well fitted curve in the direction sought with a large enough effect; inconclusive means small, poorly fitted or top-dose-only effect, or another doubt; inactive means no such curve, though single readings can be large; an effect the other way counts as inactive or inconclusive.

Key:
[1] = target: Cellular tumor antigen p53 (Homo sapiens) (UniProt P04637); assay: Primary qHTS for small molecule compounds that upregulate eGFP-tagged delta133p53alpha (in N-terminal) cells. (AID 2060322); conditions: NCI-H358 eGFP-delta133p53alpha fluorescence, 24 h; activation: stronger effect = higher value;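 further: 0% = DMSO vehicle and 100% = reference activator; nearly all actives have a fitted effect of over 75% in size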
Sequence of Cellular tumor antigen p53 (Homo sapiens) (P04637 whole entry, looked up): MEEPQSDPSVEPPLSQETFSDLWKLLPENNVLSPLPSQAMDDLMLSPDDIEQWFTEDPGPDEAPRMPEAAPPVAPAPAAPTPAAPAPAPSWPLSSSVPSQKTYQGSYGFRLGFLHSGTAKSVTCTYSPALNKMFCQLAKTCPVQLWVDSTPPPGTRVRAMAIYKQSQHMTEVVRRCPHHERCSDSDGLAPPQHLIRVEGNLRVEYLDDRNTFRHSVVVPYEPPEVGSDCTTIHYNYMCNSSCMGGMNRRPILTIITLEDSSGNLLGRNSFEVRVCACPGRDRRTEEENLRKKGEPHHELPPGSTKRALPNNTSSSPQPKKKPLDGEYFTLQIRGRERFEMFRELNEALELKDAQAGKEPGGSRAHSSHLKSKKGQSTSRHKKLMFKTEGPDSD
How it was run: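 NCI-H358 cells pre-induced 24 h with 10 ng/ml doxycycline to express N-terminal eGFP-delta133p53alpha, then dosed 24 h at 37C without doxycycline; fixed, Hoechst-stained, GFP intensity by laser scanning cytometry, normalized to DMSO (0%) and 57.5 uM 5-azacytidine (100%).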

[2] = target: Aldehyde dehydrogenase, mitochondrial (Homo sapiens) (UniProt P05091); assay: qHTS for Inhibitors of the Aldehyde Dehydrogenase Family (ALDH2) Primary screen (AID 2061308); conditions: ALDH2 enzyme inhibition qHTS, 1536-well; series mostly up to 56 µM;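 further: plate controls were vehicle for no effect and reference inhibitor for full effect; nearly all actives have a fitted effect of over 55% in size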
[3] = target: Retinaldehyde dehydrogenase 3 (Homo sapiens) (UniProt P47895); assay: qHTS for Inhibitors of the Aldehyde Dehydrogenase Family (ALDH1A3) Validation screen (AID 2061312); conditions: ALDH1A3 enzyme inhibition qHTS validation, fluorescence; series mostly up to 84.7 µM; further: on the % scale 0 is the no-effect control and ±100 the full control effect; nearly all actives have a fitted effect of over 45% in size
[4] = target: Retinaldehyde dehydrogenase 3 (Homo sapiens) (UniProt P47895); assay: qHTS for Inhibitors of the Aldehyde Dehydrogenase Family (ALDH1A3) Primary screen (AID 2061315); conditions: ALDH inhibition qHTS; series mostly up to 56 µM;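 further: plate controls were DMSO vehicle for no effect and reference inhibitor for full effect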

CN(C)C(=O)NC1CCC(CCN2CCN(c3cccc(Cl)c3Cl)CC2)CC1 (stereo not given)
inactive: activation [1] -1.91% | activity change, negative = inhibition [2] 8.14% [at 11.2 µM] | activity change, negative = inhibition [3] 7.05% [at 20.1 µM] | activity change, negative = inhibition [4] -11.6% [at 11.2 µM]

O=C(Nc1nc2ccccc2n1CCc1ccccc1)c1ccccc1
inactive: activation [1] 6.68% | Potency [2] | Potency [3] | Potency [4]

COc1cccc(N2CCN(C3=Nc4c(F)cccc4[C@H](CC(=O)O)N3c3cc(C(F)(F)F)ccc3OC)CC2)c1
inactive: activation [1] -5.73% | Potency [2] | Potency [3] | Potency [4]

CC1(C)CC(=O)N(CCCCN2CCN(c3ncccn3)CC2)C(=O)C1
inactive: activation [1] -2.86% | Potency [2] | Potency [3] | Potency [4]

CC(C)(C)NCC(O)COc1cccc2c1CCCC2=O (stereo not given)
inactive: activation [1] -7.64% | Potency [2] | Potency [3] | Potency [4]

CCCC(Nc1nc(-c2ccc(NC(=O)NCC)c(OC)c2)ncc1C)c1cccnc1 (stereo not given)
inactive: activation [1] -2.86% | Potency [2] | Potency [3] | Potency [4]

CC(C)c1ccc(NC(=O)Cn2cnc3c2c(=O)n(C)c(=O)n3C)cc1
inactive: activation [1] -14.8% | Potency [2] | Potency [3] | Potency [4]

CC(C)c1ccc(-c2cc(=O)c3ccccc3o2)cc1
inactive: activation [1] -14.8% | Potency [2] | Potency [3] | Potency [4]

Oc1ccc2nc(CN3CCC(Cc4ccccc4F)CC3)[nH]c2c1
inactive: activation [1] -1.91% | Potency [2] | Potency [3] | Potency [4]

CNC(=O)O[C@H]1COc2ccc(N3CCN(C4COC4)CC3)cc2[C@@H]1NC(=O)c1ccc(F)cc1
inactive: activation [1] -1.43% | Potency [2] | Potency [3] | Potency [4]

O=C(Nc1cccc(C(F)(F)F)c1)Nc1cc(S(=O)(=O)NC2CC2)ccc1-c1ccsc1
inactive: activation [1] 29.6% and 2.39% | Potency [2] | Potency [3] | Potency [4]

Nc1ncnc2c1c(-c1ccc(Oc3ccccc3)cc1)nn2[C@@H]1CCCNC1
inactive: activation [1] 20% | Potency [2] | Potency [3] | Potency [4]

CC(NC(=O)CCc1nc2ccccc2c(=O)[nH]1)c1ccccc1 (stereo not given)
inactive: activation [1] -1.43% | Potency [2] | Potency [3] | Potency [4]

O=C(CCCN1CCN(c2ccccn2)CC1)c1ccc(F)cc1
inactive: activation [1] -3.82% | Potency [2] | Potency [3] | Potency [4]

CCN(CC)C(=O)Nc1ccc(OCC(O)CNC(C)(C)C)c(C(C)=O)c1 (stereo not given)
inactive: activation [1] -6.69% and 4.3% | Potency [2] | Potency [3] | Potency [4]

NS(=O)(=O)c1ccc(NC(=O)Nc2ccc(F)cc2)cc1
inactive: activation [1] -7.64% | Potency [2] | Potency [3] | Potency [4]

O=C(NCCN1CCN(c2cccc3c2OCCO3)CC1)c1ccc(F)cc1
inactive: activation [1] -9.07% | Potency [2] | Potency [3] | Potency [4]

CN[C@H](CNC(=O)N1CCC[C@@H]([C@@H](OCCNC(=O)OC)c2cccc(Cl)c2)C1)C[C@H]1CCCOC1
inactive: activation [1] 11.5% | Potency [2] | Potency [3] | Potency [4]

COc1cc(Nc2nc3ccccc3nc2NS(=O)(=O)c2ccc(NC(=O)c3ccc(OC)c(C)c3)cc2)cc(OC)c1
inactive: activation [1] -18.6% | Potency [2] | Potency [3] | Potency [4]

COc1c(F)cccc1C(=O)N1C[C@@H](C)CC[C@H]1CNc1ccc(Br)cn1
inactive: activation [1] -8.59% | Potency [2] | Potency [3] | Potency [4]

O=C(Nc1ccc(-n2nc(C(F)(F)F)cc2C(F)(F)F)cc1)c1ccncc1F
inactive: activation [1] -5.25% | Potency [2] | Potency [3] | Potency [4]

C[C@@H]1C(=O)O[C@H]2CC34[C@H]5C[C@@H](C(C)(C)C)C36[C@@H](OC(=O)[C@@H]6O)OC4(C(=O)O5)[C@]21O (stereo not given in full)
inactive: activation [1] -10% | Potency [2] | Potency [3] | Potency [4]

CN(C)CCC[C@]1(c2ccc(F)cc2)OCc2cc(C#N)ccc21
inactive: activation [1] 0.477% | Potency [2] | Potency [3] | Potency [4]

CCO[C@H]1CN(C2CCC(O)(c3ccc4c(c3)OCO4)CC2)C[C@@H]1NC(=O)CNC(=O)c1cccc(C(F)(F)F)c1 (stereo not given in full)
inactive: activation [1] 10.5% | Potency [2] | Potency [3] | Potency [4]

Oc1ccccc1-c1cc(-c2ccccc2F)[nH]n1
inactive: activation [1] -12.9% | Potency [2] | Potency [3] | Potency [4]

CC(C)[C@@H](c1ccc(C(F)(F)F)cc1CN(Cc1cc(C(F)(F)F)cc(C(F)(F)F)c1)c1nnn(C)n1)N1CCC(C(=O)O)CC1
inactive: activation [1] 6.68% | Potency [2] | Potency [3] | Potency [4]

Nc1c(-c2ccccc2)nc(Cl)c2c(O)n[nH]c(=O)c12
inactive: activation [1] -1.91% | Potency [2] | Potency [3] | Potency [4]

Nc1nc2c(ncn2[C@@H]2O[C@H](CO)[C@@H](O)[C@H]2O)c(=O)[nH]1
inactive: activation [1] -1.43% | Potency [2] | Potency [3] | Potency [4]

CNc1cc(OC)c(C(=O)N[C@@H]2CCN(Cc3ccccc3)[C@@H]2C)cc1Cl
inactive: activation [1] 12.4% | Potency [2] | Potency [3] | Potency [4]

CCC[C@@]1(CCc2ccccc2)CC(O)=C([C@H](CC)c2cccc(NS(=O)(=O)c3ccc(C(F)(F)F)cn3)c2)C(=O)O1
inactive: activation [1] -3.82% | Potency [2] | Potency [3] | Potency [4]

O=C(NCc1ccccn1)Nc1nnc(-c2ccco2)o1
inactive: activation [1] 11.9% | Potency [2] | Potency [3] | Potency [4]

CC(C)N(CCCCOCC(=O)NS(C)(=O)=O)c1cnc(-c2ccccc2)c(-c2ccccc2)n1
inactive: activation [1] -4.77% | Potency [2] | Potency [3] | Potency [4]

CNC(=O)[C@@H](c1ccccc1)N1CCc2cc(OC)c(OC)cc2[C@@H]1CCc1ccc(C(F)(F)F)cc1
inactive: activation [1] -3.34% | Potency [2] | Potency [3] | Potency [4]

CN[C@@H]1[C@@H](O)[C@@H](O[C@@H]2[C@@H](O)[C@H](O[C@H]3O[C@@H]([C@@H](C)NC)CC[C@H]3N)[C@@H](N)C[C@H]2N)OC[C@]1(C)O
inactive: activation [1] -8.59% | Potency [2] | Potency [3] | Potency [4]

O=C(NCC1(c2nc(-c3ccccc3)cs2)CCOCC1)c1cccc(-c2noc(C(F)(F)F)n2)c1
inactive: activation [1] 1.43% | Potency [2] | Potency [3] | Potency [4]

c1cc(OCCCN2CCCCC2)ccc1CN1CCCCC1
inactive: activation [1] 5.25% | Potency [2] | Potency [3] | Potency [4]

C[C@@H](O)[C@H](NC(=O)c1ccc(C#Cc2ccc(CN3CCOCC3)cc2)cc1)C(=O)NO
inactive: activation [1] -6.68% | Potency [2] | Potency [3] | Potency [4]

O=c1[nH]c2ccccc2n1CCN1CCN(c2cccc(C(F)(F)F)c2)CC1
inactive: activation [1] -3.34% | Potency [2] | Potency [3] | Potency [4]

Nc1nc(CC(=O)Nc2ccc(CCNCC(O)c3ccccc3)cc2)cs1 (stereo not given)
inactive: activation [1] -11% | Potency [2] | Potency [3] | Potency [4]

c1ccc(C(OC2CCN(CCCc3nn[nH]n3)CC2)c2ccccc2)cc1
inactive: activation [1] -4.77% | Potency [2] | Potency [3] | Potency [4]

COc1ccc(NC(=O)c2ccc(-c3ccc(-c4nnc(C)o4)cc3C)cc2)cc1N1CCN(C)CC1
inactive: activation [1] -6.21% | Potency [2] | Potency [3] | Potency [4]

Cc1ccc(-c2c(-c3nn(C)c4ncnc(N5CC[C@H](N6CCCCC6)C5)c34)cnn2C)cc1
inactive: activation [1] 0.477% | Potency [2] | Potency [3] | Potency [4]

CC(C)[N+]1(C)C2CCC1CC(OC(=O)C(CO)c1ccccc1)C2 (stereo not given)
inactive: activation [1] 3.82% | Potency [2] | Potency [3] | Potency [4]

COc1cccc(C(=O)N2CCN(C(=O)COc3cccc(C)c3)CC2)c1OC
inactive: activation [1] 4.77% | Potency [2] | Potency [3] | Potency [4]

COc1ccccc1Oc1ccc(N(Cc2cccnc2)S(=O)(=O)CC(F)(F)F)cc1
inactive: activation [1] -6.21% | Potency [2] | Potency [3] | Potency [4]

CCN(CC)CCCS(=O)(=O)N[C@H](CCc1ccccc1)c1nc(Cc2ccc(Br)cc2)no1
inactive: activation [1] 7.64% | Potency [2] | Potency [3] | Potency [4]

COc1ccc(C2(CNC(=O)c3ccc(NC(=O)c4ccco4)cc3)CCOCC2)cc1
inactive: activation [1] 5.25% | Potency [2] | Potency [3] | Potency [4]

COc1cccc(-c2cc(NCc3ccc4c(c3)OCO4)nc(N)n2)c1
inactive: activation [1] -3.82% | Potency [2] | Potency [3] | Potency [4]

Cc1nc(Nc2ccc(F)cc2)nc(N2CCc3ccccc3C2C)c1C (stereo not given)
inactive: activation [1] 11.9% | Potency [2] | Potency [3] | Potency [4]

COc1cccc(CNc2ccc(S(=O)(=O)Nc3nc4ccccc4s3)cc2)c1O
inactive: activation [1] -10.5% | Potency [2] | Potency [3] | Potency [4]

O=C(O)CCc1ccc(NCc2cccc3c2CCCN3CCOc2ccccc2)cc1F
inactive: activation [1] 2.39% | Potency [2] | Potency [3] | Potency [4]

Cc1cc(OCCN2CCOCC2)nn1-c1ccc2ccccc2c1
inactive: activation [1] 4.3% | Potency [2] | Potency [3] | Potency [4]

Cc1[nH]c2ccccc2c1CCNC(=O)c1cccs1
inactive: activation [1] -18.1% | Potency [2] | Potency [3] | Potency [4]

O=C(Nc1ccc(S(=O)(=O)Nc2nccs2)cc1)C(c1ccccc1)c1ccccc1
inactive: activation [1] -2.86% | Potency [2] | Potency [3] | Potency [4]

CCn1c(=O)n([C@H]2CCCN(c3nccc(-c4cc5ccccc5o4)n3)C2)c2ccccc21
inactive: activation [1] -7.16% | Potency [2] | Potency [3] | Potency [4]
